From PubChem BioAssay (Tox21)
Results filed as inconclusive are left out. A number with no mark means an inactive call. The source made the active and inactive calls. The call rests on the fitted dose curve; in most records, active means well fitted inhibition curve with a large enough effect in the repeat runs; inconclusive means weak or mixed curves; inactive means no such curve, though single readings can be large or run the other way.

molecular target: Cytochrome P450 2C9 (Homo sapiens) (UniProt P11712); assay: Cytochrome P450 Family 2 Subfamily C Member 9 (CYP2C9) small molecule antagonists: luciferase reporter qHTS assay (AID 1671198); conditions: P450-Glo CYP2C9 enzyme assay, luciferin luminescence; series mostly up to 115 µM; activity change, negative = inhibition: at the top concentration; further: nearly all actives have a fitted effect of over 50% in size
Description: U.S. Tox21 Program National Center for Advancing Translational Sciences [NCATS] U.S. Environmental Protection Agency [EPA] National Institutes of Environmental Health Sciences [NIEHS] National Toxicology Program [NTP] U.S. Food and Drug Administration [FDA] Tox21 Assay Overview: Cytochrome P450 (CYP) enzymes are membrane-bound hemeproteins that play a key role in metabolism of drugs and xenobiotics. Evaluation of the effect of chemicals on CYP isozymes is useful to minimize the adverse drug reactions and toxicities in drug development process. Tox21 chemicals were tested for their effect on CYP enzyme activities by using P450-Glo (TM) screening systems (Promega Corporation, Madison, WI). These systems provide a luminescent method containing proluciferin substrates and are converted to luciferin products by CYP isozymes. The luciferin products formed are detected with a luciferin detection reagent, and the amount of light produced is proportional to CYP activity. P450-Glo (TM) CYP2C9 screening system (Catalog. No. V9790) was used to detect the compounds that interfere in CYP2C9 activity.
Tox21 Assay Protocol Summary: Two ul of enzyme-substrate mix was dispensed into medium binding white/solid 1536-well plates (Greiner Bio-One North America Inc., Monroe, NC) using a BioRaptr Flying Reagent Dispenser (FRD, Beckman Coulter, Brea, CA). […] The assay plates were incubated at room temperature for 10 min. Then 2 ul of NADPH regeneration solution was added to each well of the assay plates using an FRD and incubated at 37C for 1 h. The reaction was stopped by adding 4 ul of detection reagent using an FRD and after 20 min incubation at room temperature the luminescence signal was measured using a ViewLux plate reader (Perkin Elmer, Shelton, CT). Data were expressed as relative luminescence units.
On the % scale 0 is the no-effect control and ±100 the full control effect; potency means the concentration at half of the fitted maximal effect.

Cytochrome P450 2C9 (Homo sapiens), sequence (P11712 whole entry, looked up): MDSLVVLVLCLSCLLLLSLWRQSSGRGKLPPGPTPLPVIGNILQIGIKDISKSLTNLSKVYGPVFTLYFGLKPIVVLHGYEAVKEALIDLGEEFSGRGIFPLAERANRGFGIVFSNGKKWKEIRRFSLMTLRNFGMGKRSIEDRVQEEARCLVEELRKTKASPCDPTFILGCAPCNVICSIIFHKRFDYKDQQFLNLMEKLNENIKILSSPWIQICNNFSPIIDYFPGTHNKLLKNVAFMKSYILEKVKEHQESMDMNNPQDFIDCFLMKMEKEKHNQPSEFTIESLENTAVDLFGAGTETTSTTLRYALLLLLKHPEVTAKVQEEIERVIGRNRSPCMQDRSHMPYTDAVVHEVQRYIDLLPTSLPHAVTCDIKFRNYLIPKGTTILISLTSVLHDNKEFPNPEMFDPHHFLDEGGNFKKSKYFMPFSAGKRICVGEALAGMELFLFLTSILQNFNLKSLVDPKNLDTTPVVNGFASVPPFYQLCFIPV

Compound	Potency	activity change, negative = inhibition
C=C1C(CCl)(CCl)C2(Cl)C(Cl)C(Cl)C1(Cl)C2(Cl)Cl (stereo not given)	15.7 µM (active)	
CCSCC		-10.4%
O=C1OCc2ccccc21		-0.875%
Cc1ccc2n[nH]nc2c1		10.4%
CCN(CCC#N)c1ccc(N=Nc2ccc([N+](=O)[O-])cc2)cc1		-11%
Cn1ccnc1		-1.13%
COC(=O)c1ccc([N+](=O)[O-])cc1		-7.1%
CCN(CC)c1ccc(C=O)c(O)c1		38.2%
C=Cc1ccc(O)c(OC)c1	31.7 µM (active)	
O=C1OC(=O)c2cc(-c3ccc4c(c3)C(=O)OC4=O)ccc21		-11.7%
Cc1ccc(S(=O)(=O)C(I)I)cc1	1.12 µM (active)	
S=C1NC=NC2N=CNC12 (stereo not given)	39.9 µM (active)	
CCCCCCCC/C=C\CCCCCCCC(=O)N(CCO)CCO	14.1 µM (active)	
CC/C=C\C/C=C\C/C=C\CCCCCCCC(=O)OC	28.3 µM (active)	
COCCC(=O)OC		-0.261%
C1CCSC1		0.318%
C/C(=C\c1ccc(C(=O)O)cc1)c1ccc2c(c1)C(C)(C)CCC2(C)C		0.287% [at 53 µM]
O=C(c1ccccc1)c1ccc(Cl)cc1	15.9 µM (active)	
Cn1c(=O)[nH]c2ncn(C)c2c1=O		0.533%
C[C@H]1O[C@@H](O[C@H]2CC[C@@]3(C)[C@H](CC[C@@H]4[C@@H]3C[C@@H](O)[C@]3(C)[C@@H](C5=CC(=O)OC5)CC[C@]43O)C2)C[C@H](O)[C@@H]1O[C@H]1C[C@H](O)[C@H](O[C@H]2C[C@H](O)[C@H](O[C@@H]3O[C@H](CO)[C@@H](O)[C@H](O)[C@H]3O)[C@@H](C)O2)[C@@H](C)O1		-5.16% [at 53 µM]

Compound	Potency	activity change, negative = inhibition
Nc1c(Br)cc([N+](=O)[O-])cc1Br		78.5%
CCCCCCCCCCCCCCCCCCNC(=O)OC1CCN(C(=O)OC[C@H](COC(=O)N(Cc2cccc[n+]2CC)C(=O)c2ccccc2OC)OC)CC1	30.9 µM (active)	
CC(CC(C)(C)C)CC(C)(C)CC(C)(C)C (stereo not given)		2.85% [at 53 µM]
CCCCCN=C(N)N/N=C/c1c[nH]c2ccc(OC)cc12	38.9 µM (active)	
CC1=CC[C@@H](C(C)(C)O)CC1		-5.48%
CCOC(=O)C1=NN(c2ccc(Cl)cc2Cl)C(C)(C(=O)OCC)C1 (stereo not given)	7.1 µM (active)	
Cc1ccc2nc(-c3ccc(N)cc3)sc2c1S(=O)(=O)O	15.7 µM (active)	
C=CC(=O)OCCOC1C2CCC1C1CC=CC12 (stereo not given)		-18.2% [at 23.6 µM]
Cc1c(Cl)c(=O)oc2cc(O)ccc12		-16.8%
[Cl][Eu]([Cl])[Cl]		-2.98%
O=C(Nc1ccccc1)c1cc(Cl)ccc1O	17.8 µM (active)	
CCC(C)(C)c1ccc(CC(C)CN2C[C@@H](C)O[C@@H](C)C2)cc1 (stereo not given in full)	27.5 µM (active)	
O=C1CCCCCCCCCCCCCC1		-12.2%
CCCCNc1ccc(NCCCC)c2c1C(=O)c1ccccc1C2=O		-1.25% [at 23.6 µM]
CC(=O)Nc1ccc(N=Nc2cc(C)ccc2O)cc1	35.6 µM (active)	
CC/C(=C(/c1ccc(O)cc1)c1ccc(OCCN(C)C)cc1)c1ccccc1	37.2 µM (active)	
CC(=O)CC(N)=O		0.208%
COc1c(Br)cc(Br)c(C)c1Br		-6.41%
CCC(O)CO (stereo not given)		-0.842%
C=COCCCC		-0.43%
